# Measured values as given in the supplement of paper PMC10933113.
# Test system: KeratinoSens (HaCaT ARE-luciferase) cells;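 active = curve rank above 3; inactive = curve rank 0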
# Experiment: Nrf2/ARE luciferase activation call in qHTS KeratinoSens assay (1 = active, 0 = inactive)
row,Structure (SMILES),Nrf2/ARE luciferase activation call
1,CC(CN(C)C)CN1c2ccccc2CCc2ccccc21.O=C(O)/C=C\C(=O)O (stereo not given),not active ARE inducer (skin sensitizer alert) (inactive)
2,CN(C)CC[C@@H](c1ccc(Br)cc1)c1ccccn1.O=C(O)/C=C\C(=O)O,not active ARE inducer (skin sensitizer alert) (inactive)
3,O=C(O)/C=C/C(=O)O.OCCOCCN1CCN(C2=Nc3ccccc3Sc3ccccc32)CC1.OCCOCCN1CCN(C2=Nc3ccccc3Sc3ccccc32)CC1,not active ARE inducer (skin sensitizer alert) (inactive)
4,CCCCCCCCn1cc[n+](C)c1.O=S(=O)([O-])C(F)(F)F,not active ARE inducer (skin sensitizer alert) (inactive)
5,CCCc1nn(C)c2c(=O)[nH]c(-c3cc(S(=O)(=O)N4CCN(C)CC4)ccc3OCC)nc12.O=C(O)CC(O)(CC(=O)O)C(=O)O,not active ARE inducer (skin sensitizer alert) (inactive)
